From PubChem BioAssay
4-MU autofl – qHTS Assay for Spectroscopic Profiling in 4-MU Spectral Region | max dye-equivalent concentration, M | actives 11% (n = 59,000) | compound autofluorescence, 340/450 nm, 4-MU equivalents; stronger effect = higher value; in the data active = max dye-equivalent concentration above about 10 nM; inconclusive = mostly about 1.1 nM to 9.6 nM
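Compounds in 100 mM Tris, pH 8.0, sat 15 min at room temperature before fluorescence was read at 340 nm excitation/450 nm emission; a per-plate six-point 4-MU standard curve converted signals to dye-equivalent concentration at each compound concentration.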
A350 fluor – qHTS Assay for Spectroscopic Profiling in A350 Spectral Region. actives 11% (n = 59,000). max dye-equivalent concentration, M. Compound autofluorescence, 340/450 nm, Alexa 350 dye-equivalents; stronger effect = higher value; in the data active = max dye-equivalent concentration above about 10 nM; inconclusive = mostly about 1.1 nM to 9.6 nM
HSD17B inh – qHTS Assay for Inhibitors of HSD17B4, hydroxysteroid (17-beta) dehydrogenase 4; 3-hydroxyacyl-CoA dehydrogenase type-2 (Homo sapiens), Q99714; Potency, µM (doses to about 57.1 µM), usual class: inhibitors; AID 893, 2007; actives 7.6% (n = 75,000); recombinant HSD17B10, NADH fluorescence kinetic;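 also: the protocol describes HADH2 (HSD17B10) and not the HSD17B4 of the title; nearly all actives have a fitted effect of over 70% in size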
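His-tagged E. coli-expressed HADH2 at 20 nM in 100 mM Tris-HCl pH 9.0 with 0.01 % Tween-20, preincubated 15 min with compound at room temperature. Reaction with 1 mM NAD+ and 90 uM beta-hydroxybutyryl coenzyme A; NADH fluorescence (360/450 nm) read kinetically over 4 min, last minus first point.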
CRE-bla Fsk – Cell signaling CRE-BLA (Fsk stim); actives 2.5% (n = 71,000); Potency, µM (titrated, usually from 38.2 µM), hits mostly activators; CHO CRE-bla reporter (cAMP response element driving beta-lactamase), forskolin EC10, beta-lactamase ratio; active = well fitted activation curve with a large enough effect in the signal ratio, with a control signal flat, not every such curve was filed as active; inconclusive = small, poorly fitted or top-dose-only effect, or effect the other way, or a change in a side signal; the % refers to the signal ratio
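Modulation of forskolin signalling: compounds in titration series added with EC10 NKH 477 to CHO cells carrying a CRE-driven beta-lactamase reporter, 3 h, 37C. CCF4 FRET ratio (460/530 nm, ex 405 nm) gives %activity and AC50.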
AID923 – qHTS Assay for Allosteric/Competitive Inhibitors of Caspase-1: Spectroscopic Profiling in AFC Spectral Region. Potency, µM (highest dose often 57.5 µM), usual class: activators. AID 923, 2007. actives 1.1% (n = 75,000). compound fluorescence, AFC spectral region (405/520 nm)
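Titrations up to 57 uM read every 20 sec for 3 min (405/520 nm) with 50 nM caspase 1 and 5 uM Ac-WEHD-AFC, pH 7.5 HEPES buffer. Fluorescence-vs-time intercept gave baseline, scaled against on-plate AFC standard.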
HADH2 inhib – qHTS Assay for Inhibitors of HADH2 (Hydroxyacyl-Coenzyme A Dehydrogenase, Type II); 3-hydroxyacyl-CoA dehydrogenase type-2 (Homo sapiens), Q99714; recombinant HADH2, NADH fluorescence, beta-hydroxybutyryl-CoA; Potency, µM (series often up to 57.1 µM), usual class: inhibitors; actives 3.4% (n = 73,000); AID 886, 2007; also: nearly all actives have a fitted effect of over 60% in size
Target sequence (Q99714 whole entry, looked up, one chain of several): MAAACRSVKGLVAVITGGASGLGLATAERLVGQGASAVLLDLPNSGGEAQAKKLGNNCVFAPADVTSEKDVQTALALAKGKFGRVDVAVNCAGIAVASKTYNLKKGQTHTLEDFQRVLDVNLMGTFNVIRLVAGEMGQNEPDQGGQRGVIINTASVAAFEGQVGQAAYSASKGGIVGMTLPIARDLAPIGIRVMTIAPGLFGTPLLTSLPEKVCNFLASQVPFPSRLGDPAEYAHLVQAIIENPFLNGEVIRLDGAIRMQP
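E. coli-expressed His-tagged HADH2 tested at 20 nM in alkaline Tris buffer (pH 9.0); oxidation of 90 uM beta-hydroxybutyryl-CoA with 1 mM NAD+ tracked fluorimetrically for 4 min.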
A number is an active result; – = inactive; ? = inconclusive; · = no result shown; [ ] = dose if it differs, or a comment. Compounds with a hit are over-represented: about 14% of the library has one in this group of screens. Unless noted, calls follow the shape of the dose curve; as a rule, active = well fitted curve in the direction sought with a large enough effect; inconclusive = small, poorly fitted or top-dose-only effect, or another doubt; inactive = no such curve, though single readings can be large; an effect the other way counts as inactive or inconclusive.

SMILES | 4-MU autofl | A350 fluor | HSD17B inh | CRE-bla Fsk | AID923 | HADH2 inhib
O=C(c1ccco1)N1CCN(c2ncnc3c2[nH]c2ccc(Br)cc23)CC1 | ? | ? | ? | 0.25µM | – | –
CCn1c(=O)cc(SCC(=O)Nc2ccc3c(c2)OCCO3)c2ccccc21 | – | – | – | ? | – | –
ON1C(c2ccccc2C(F)(F)F)N(O)[C@H]2CCCC[C@H]21 (stereo partly specified) | – | ? | – | ? | – | –
O=C(O)c1ccc(CNc2ccccc2C(=O)O)cc1 | 7.6e-08M | 6.9e-08M | 32µM | – | – | ?
CCc1nnc2sc(-c3ccc(NC(=O)CSc4ccc(Cl)cc4)cc3)nn12 | 1.1e-08M | 1.1e-08M | – | ? | – | –
CC1CCN(CCCNC(=O)c2cc3c(=O)n(C)c4ccccc4c3n2C)CC1 | · | · | 32µM | – | – | –
Cc1ccc(Nc2nc(N3CCOCC3)c3ccccc3n2)cc1 | 6.4e-08M | 8.6e-08M | ? | – | – | –
O=C(Nc1ccc2oc(-c3ccccc3Cl)nc2c1)c1ncn[nH]1 | ? | ? | 3.2µM | – | – | –
O=c1c(N2CCCCC2)coc2ccccc12 | · | · | – | – | – | –
O=C(c1ccco1)N1CCN(c2ncnc3c(-c4ccccc4)nsc23)CC1 | 3.6e-08M | 3.4e-08M | 32µM | – | – | ?
CCOc1ccccc1CNC(=O)CCN1C(=O)COc2ccccc21 | 1.5e-08M | 2e-08M | – | – | – | –
CC(C)CC1N=C2c3ccccc3N=C(SCc3cc(=O)n4ccccc4n3)N2C1=O (stereo unspecified) | 3.39e-08M | 3.07e-08M | ? | 3.16µM | – | –
COC(=O)c1c(C)cc(C)n2c1nc1ccccc12 | 1.6e-07M | 1.4e-07M | 20µM | ? | – | –
CCc1nc(N2CCC(C)CC2)c2oc3ccccc3c2n1 | ? | ? | – | 10µM | – | ?
COC(=O)[C@@H]1C[C@@]1(C)[C@@H](NC(=O)OCc1ccccc1)c1ccccc1 | · | · | – | ? | – | –
O=C(c1csnn1)N1CCC2(CCCN(c3ccccc3)C2)CC1 | 3.8e-08M | 4.6e-08M | – | – | – | –
N#Cc1nc(-c2cccs2)oc1N1CCOCC1 | 3.5e-06M | 4.5e-06M | 13µM | ? | – | 3.2µM
Brc1cc(Oc2cc(Br)c(Br)c(Br)c2Br)c(Br)c(Br)c1Br | · | · | – | – | – | –
CCOc1ccccc1-c1nc(-c2cc3ccc(C)cc3[nH]c2=O)no1 | 9.56e-08M | 8.06e-08M | 3.98µM | – | – | –
NCCC[C@@H](CC(=O)N[C@@H]1CCNC[C@H]1C(=O)N[C@H](CC(=O)N[C@@H](CCC(=O)O)CC(=O)O)Cc1c[nH]c2ccccc12)NC(=O)C[C@H](Cc1ccccc1)NC(=O)[C@@H]1CCCC[C@H]1N | · | · | · | – | · | –
CC(=O)Oc1ccc(-c2nc(-c3cccnc3)no2)cc1 | – | – | – | – | – | –
COc1ccc(N2CCN(C(=O)CNC(=O)Cn3c(C)cc4ccccc4c3=O)CC2)cc1 | – | – | – | ? | – | –
CCc1nn2c(N3CCOCC3)cc(C)nc2c1-c1ccc(F)cc1 | 1.97e-07M | 2.89e-07M | ? | ? | – | –
CCn1c(SCc2nc3ccccc3[nH]2)nnc1-c1cnccn1 | ? | ? | – | ? | – | –
Cc1ccc(S(=O)(=O)N2CCN(C(=O)c3cc(=O)[nH]c4ccccc34)CC2)c(C)c1 | ? | ? | 20µM | – | – | –
SMILES | 4-MU autofl | A350 fluor | HSD17B inh | CRE-bla Fsk | AID923 | HADH2 inhib
COC(=O)c1[nH]c2ccc(Cl)cc2c1NC(=O)C1CC1 | 1.2e-08M | 1.4e-08M | · | · | · | ·
N#Cc1nn(-c2ccccc2)nc1N1CCCCC1 | 2.2e-07M | 1.9e-07M | 25µM | ? | – | –
O=c1n(-c2ccccc2)c(=O)n2n1CC[C@H]1/C(=N\OC[C@@H](O)COCc3ccco3)[C@H]3O[C@@H]3[C@@H](O)[C@@H]12 | · | · | –[11.4 µM] | · | –[11.5 µM] | –[11.4 µM]
NC(=O)Nn1c(CCC(=O)O)ccc1-c1ccc(Br)cc1 | 2.9e-08M | 3.1e-08M | ? | – | – | –
CCCCCOC(=O)Cn1c(N2CCCCCC2)nc2c1c(=O)[nH]c(=O)n2C | – | – | – | – | – | –
Cc1cc(=O)[nH]c(/N=C(\N)Nc2ccc(Cl)cc2)n1 | – | – | –[11.4 µM] | –[7.6 µM] | –[11.5 µM] | –[11.4 µM]
C/C(CCC(=O)OC[C@@H]1O[C@H](C#Cc2ccccc2)C=C[C@@H]1Oc1ccc(C)cc1)=N/O[C@@H](C)c1cn([C@H](CO)Cc2ccccc2)nn1 | · | · | –[11.4 µM] | · | –[11.5 µM] | –[11.4 µM]
Oc1ccc(Nc2nc(N3CCCC3)c3ccccc3n2)cc1 | – | – | ? | ? | – | –
Clc1ccc(OCCCn2cncn2)cc1Cl | 1.4e-06M | 1.4e-06M | – | ? | – | –
CC1=NNC(=S)NCCCN2CCN(CCCNC(=S)NN=C(C)C=NNC(=S)NCCCN3CCN(CCCNC(=S)NN=C1)CC3)CC2 | – | – | –[11.4 µM] | –[7.6 µM] | –[11.5 µM] | –[11.4 µM]
CN1[C@@H](c2ccccc2)CC(=NO)C[C@H]1c1ccccc1 | – | – | –[11.4 µM] | –[7.6 µM] | –[11.5 µM] | –[11.4 µM]
Cc1c(Cc2ccccc2)c(=O)oc2cc(OCc3nn[nH]n3)ccc12 | 5e-08M | 6.7e-08M | 32µM | – | – | 32µM
COc1cc(CCC(=O)N2CCN(c3ccc(N4CCOCC4)nn3)CC2)cc(OC)c1OC | · | · | 25µM | – | – | ?
COC(=O)[C@@H]1C[C@H]1[C@@H](NC(=O)OCc1ccccc1)c1ccccc1 | · | · | · | – | · | –
NCC(=O)N[C@H](CO)C(=O)O | – | – | –[11.4 µM] | –[7.6 µM] | –[11.5 µM] | –[11.4 µM]
Cc1ccc(S(=O)(=O)/C(C#N)=C/c2c(N3CCN(C)CC3)nc3c(C)cccn3c2=O)cc1 | 9.9e-08M | 1.1e-07M | · | · | · | ·
COC(=O)Nc1nc2ccc(S(=O)c3ccccc3)cc2[nH]1 (stereo unspecified) | · | · | ? | · | – | ·
COc1cc2c(C(=O)NC3CCCCCC3)cn(C)c(=O)c2cc1OC | – | – | – | 2µM | – | –
CCCc1cc(=O)n2[nH]c(C)c(-c3ccccc3)c2n1 | – | – | 32µM | – | – | –
O=C(NCCO)c1c(O)c2cccc3c2n(c1=O)CC3 | 2.2e-08M | 2.6e-08M | – | ? | – | –
Cc1cccc(NS(=O)(=O)c2cccc3cccnc23)n1 | · | · | – | – | – | –
CCOC(=O)CCC(=O)c1c(C)oc2ccc(OC)cc12 | – | – | – | – | – | –
Fc1ccc2c(Cl)c(-c3nnc(-c4cccs4)o3)sc2c1 | 2e-07M | 2e-07M | ? | – | – | ?
